Where a name gives a salt, the structure may show the parent alone.
Legend:
Experiment in all cases: cell proliferation relative to vehicle (% of vehicle); higher = less growth inhibition
Conditions in all cases: 72 h
[1] = tested on: U2932 TK216-resistant clone 2
Method in brief: (§1)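 Parental U2932 cells (ABC-DLBCL) and two clones made resistant to an ETS-targeting agent by almost a year of repeated exposure were treated for 72 h with 348 targeted inhibitors at 500 nM or 50 nM. MTT was then applied for 4 h, the reaction was stopped with 25% SDS, and absorbance was measured on a Cytation 3. Values express proliferation as percent of proliferating cells compared with DMSO vehicle.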

[2] = tested on: U2932 TK216-resistant clone 3
Method in brief: as §1

[3] = tested on: U2932 parental
Method in brief: as §1

SMILES	cell proliferation ([1]; 50 nM)	cell proliferation ([1]; 500 nM)	cell proliferation ([2]; 50 nM)	cell proliferation ([2]; 500 nM)	cell proliferation ([3]; 50 nM)	cell proliferation ([3]; 500 nM)
Nc1cc(C(F)(F)F)c(-c2cc(N3CCOCC3)nc(N3CCOCC3)n2)cn1 [BKM120 (NVP-BKM120, Buparlisib)]	112	77.9	96.2	72.4	97.7	78.5
C[C@H]1c2cccc(O)c2C(=O)C2=C(O)[C@]3(O)C(=O)C(C(N)=O)=C(O)[C@@H](N(C)C)[C@@H]3[C@@H](O)[C@@H]21 [Doxycycline Hyclate]	104	105	102	102	106	105
Cc1cc(Nc2cc(N3CCN(C)CC3)nc(/C=C/c3ccccc3)n2)n[nH]1 [ENMD-2076 L-(+)-Tartaric acid]	101	61.9	105	57.2	99	47.6
O=c1sn(-c2cccc3ccccc23)c(=O)n1Cc1ccccc1 [Tideglusib]	94	106	103	101	89.3	93.1
CC(=O)O[C@H]1C(=O)[C@@]2(C)[C@H]([C@H](OC(=O)c3ccccc3)[C@]3(O)C[C@H](OC(=O)[C@H](O)[C@@H](NC(=O)c4ccccc4)c4ccccc4)C(C)=C1C3(C)C)[C@]1(OC(C)=O)CO[C@@H]1C[C@@H]2O [Paclitaxel]	11.2	14.3	6.88	4.73	11.2	9.85
Cc1c(NC(=O)OC[C@@H]2COCCN2)cn2ncnc(Nc3ccc4c(cnn4Cc4cccc(F)c4)c3)c12	100	80.4	98.1	71.9	97.2	81.6
CN1CCN(CCCNc2ncc(Cl)c(-c3cc4c(C(=O)NC5CC5)cccc4s3)n2)CC1	101	86.5	98.2	99	95.3	100
CCc1nc(-c2cccc(C)c2)c(-c2ccnc(NC(=O)c3ccccc3)c2)s1	103	97.7	98.4	103	104	101
Cc1cnc(Nc2ccc(N3CCN(C)CC3)cc2)nc1Nc1cccc(S(=O)(=O)NC(C)(C)C)c1	95.6	70.3	90	65.2	89.4	79.5
Cn1cnc([N+](=O)[O-])c1Sc1ncnc2[nH]cnc12 [Azathioprine]	100	98.4	103	103	97.5	103
CC1(C)CCC(c2ccc(Cl)cc2)=C(CN2CCN(c3ccc(C(=O)NS(=O)(=O)c4ccc(N[C@H](CCN5CCOCC5)CSc5ccccc5)c(S(=O)(=O)C(F)(F)F)c4)cc3)CC2)C1 [ABT-263 (Navitoclax)]	100	62.4	99.4	64.2	91.5	86.6
COCC[n+]1c2c(n(Cc3cnccn3)c1C)C(=O)c1ccccc1C2=O [YM155 (Sepantronium Bromide)]	-0.426	-1.48	-1.12	-4.35	0.598	-3.81
CC[C@]1(O)C[C@H]2CN(CCc3c([nH]c4ccccc34)[C@@](C(=O)OC)(c3cc4c(cc3OC)N(C=O)[C@H]3[C@@](O)(C(=O)OC)[C@H](OC(C)=O)[C@]5(CC)C=CCN6CC[C@]43[C@@H]65)C2)C1 [Vincristine sulfate]	9.22	10	7.89	9.97	10.4	13.4
CN1CCC(CNc2ccc3ncc(-c4cccc(OC(F)(F)F)c4)n3n2)CC1 [SGI-1776 free base]	103	86.7	105	82.4	95.5	94.1
O=C1c2c(O)ccc(O)c2C(=O)c2c(NCCNCCO)ccc(NCCNCCO)c21 [Mitoxantrone]	12	5.19	16	15	18.8	8.11
O=C1c2c(O)ccc(O)c2C(=O)c2c(NCCNCCO)ccc(NCCNCCO)c21 [Mitoxantrone HCl]	9.19	5.75	14.8	10.6	16.4	7.06
CN1CCN(c2ccc3nc(-c4c(N)c5c(F)cccc5[nH]c4=O)[nH]c3c2)CC1 [Dovitinib (TKI-258, CHIR-258)]	103	83.9	95.7	83.3	95.1	96.9
CCC(C)(C)C(=O)O[C@H]1C[C@@H](C)C=C2C=C[C@H](C)[C@H](CC[C@@H]3C[C@@H](O)CC(=O)O3)[C@H]21 [Simvastatin]	91.4	88.7	98.4	89.1	90.5	87.4
Cn1cncc1[C@@](N)(c1ccc(Cl)cc1)c1ccc2c(c1)c(-c1cccc(Cl)c1)cc(=O)n2C [Tipifarnib]	91.9	90.6	71.5	74.9	62.7	62.5
COc1ccc(-c2ccc3c(N4CCOC[C@@H]4C)nc(N4CCOC[C@@H]4C)nc3n2)cc1CO	72.7	34.8	75.1	40.2	63.8	35.1
CC(C)C(=O)Nc1ccc([N+](=O)[O-])c(C(F)(F)F)c1 [Flutamide]	90.7	87.2	97.2	98.3	89.3	87.6
COc1cc2nccc(Oc3ccc(NC(=O)C4(C(=O)Nc5ccc(F)cc5)CC4)cc3)c2cc1OC [Cabozantinib malate (XL184)]	109	109	102	95.7	109	103
CC(C)(C)c1cc(NC(=O)Nc2ccc(-c3cn4c(n3)sc3cc(OCCN5CCOCC5)ccc34)cc2)no1 [Quizartinib (AC220)]	95.7	97.3	95	90.2	101	102

SMILES	cell proliferation ([1]; 50 nM)	cell proliferation ([1]; 500 nM)	cell proliferation ([2]; 50 nM)	cell proliferation ([2]; 500 nM)	cell proliferation ([3]; 50 nM)	cell proliferation ([3]; 500 nM)
CC(C)n1c(/C=C/C(O)CC(O)CC(=O)O)c(-c2ccc(F)cc2)c2ccccc21 (stereo unspecified) [Fluvastatin Sodium]	97.4	89.5	92.2	102	81.9	83.5
CC[C@H](NC(=O)[C@H](C)NC)C(=O)N1C[C@@H](O)C[C@H]1Cc1c(-c2[nH]c3cc(F)ccc3c2C[C@@H]2C[C@H](O)CN2C(=O)[C@H](CC)NC(=O)[C@H](C)NC)[nH]c2cc(F)ccc12 [Birinapant]	102	100	99.4	90.9	103	101
CN1CCN(Cc2ccc(-c3cnc4[nH]cc(-c5ccc6[nH]ccc6c5)c4c3)cc2)CC1	96.6	91.2	97.2	85.4	92.5	101
CC(C)Oc1ccc(C(=O)N[C@H](CNC(=O)CN(C)C)Cc2ccc(-c3cn4cccc([C@H](C)O)c4n3)cc2)cc1Cl	45.4	15	34.3	14.4	47.6	14.6
O=c1cc(N2CCOCC2)oc2c(-c3ccccc3)cccc12	110	102	100	97.3	105	105
CN1CCCN(C(=O)c2cccc(-c3ccc(/C=C4/C(=O)Nc5ccc(Cl)cc54)o3)c2)CC1	105	80.8	97	88.5	104	96.5
CCCNC(=O)c1cn2ncnc(Nc3cc(C(=O)NC4CC4)ccc3C)c2c1C	104	98.2	105	103	103	98.7
COc1cc(-c2cc(-c3ccc(N4CCNCC4)cc3)cnc2C)cc(OC)c1OC	99.7	88.1	107	88.5	104	96.6
CN(C)c1nc(N(C)C)nc(N(C)C)n1 [Altretamine]	105	102	106	96.6	97.7	104
NC(=O)c1ccc(I)c([N+](=O)[O-])c1 [Iniparib (BSI-201)]	107	98.2	105	103	97	102
CCCCC(C=O)NC(=O)C(CC(C)C)NC(=O)C(CC(C)C)NC(C)=O (stereo unspecified)	107	12.7	106	24.2	103	39.6
CNCc1ccc(-c2[nH]c3cc(F)cc4c3c2CCNC4=O)cc1	101	94.9	99.8	108	96.6	93.4
O=C(/C=C/c1cccc(S(=O)(=O)Nc2ccccc2)c1)NO [Belinostat (PXD101)]	104	48.6	98.1	67.6	90.1	41.8
C=CCNC1=C2C[C@@H](C)C[C@H](OC)[C@H](O)[C@@H](C)/C=C(\C)[C@H](OC(N)=O)[C@@H](OC)/C=C\C=C(/C)C(=O)NC(=CC1=O)C2=O [17-AAG (Tanespimycin)]	103	115	105	114	96.7	107
Oc1nc(-c2ccc(C(F)(F)F)cc2)nc2c1CSCC2	90.3	108	111	95.1	99.3	98.2
Cn1cc(-c2ccc3nnc(C(F)(F)c4ccc5ncccc5c4)n3n2)cn1	102	103	106	113	99.8	99.2
C=C1/C(=C\C=C2/CCC[C@]3(C)[C@@H]([C@H](C)/C=C/[C@H](C)C(C)C)CC[C@@H]23)C[C@@H](O)C[C@@H]1O [Doxercalciferol]	104	92.2	101	103	105	98.5
C[C@@H](Nc1cc(F)cc(F)c1)c1cc(C(=O)N(C)C)cc2c(=O)cc(N3CCOCC3)oc12	111	83.1	99.4	84.5	99.9	90.3
Cc1ccc(S(=O)(=O)/C=C/C#N)cc1	107	113	109	104	102	102
Cc1cnc(-c2ccccc2C(C)C)nc1NCc1ccc(-n2ccnn2)cc1	108	97.8	105	108	101	98.5
CCCCCCCCc1ccc(CCC(N)(CO)CO)cc1 [Fingolimod (FTY720) HCl]	99.3	102	99.6	96.1	98.3	94.8
C[C@@H]1CC(=O)c2c(ccc3c2C(=O)c2cccc(O)c2C3=O)C1	102	98.5	104	92.5	87.5	97
Cc1ccc(F)c(NC(=O)Nc2ccc(-c3cccc4[nH]nc(N)c34)cc2)c1 [Linifanib (ABT-869)]	99.8	93.1	99	95.7	90.6	107

Source: the supplement of paper PMC13172266
